Among the data in PubChem BioAssay (NCI) are growth values, retold here.

Values joined by “and” are separate entries in the source; they are usually repeats but may differ in a detail not shown here. Equal values may be shown once. About 83,000 compounds went through this panel and 20% of them were active in at least one assay; those are over-represented in the sample as a whole.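 Cell lines were cultured in 96-well plates, exposed to a single compound concentration, and assessed for percent growth 48 hours later.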 Active and inactive are the calls of the source. The calls were made as follows: active = growth percent below 10; inactive = the rest.

This assay has as its system MDA-MB-468 breast. Briefly: NCI-60 one-dose screen, 48 h (100 = growth as untreated, 0 = no growth, -100 = all killed). As to conditions: 10 µM unless noted.

Consider `Oc1ccc2cc(Br)ccc2c1-c1c(O)ccc2cc(Br)ccc12`, for which the growth was 90.9% (inactive).

For `O=C(c1ccc(Cl)cc1)N1CCCCC1`, the growth is 101% (inactive). As for `COc1ccc(S(=O)(=O)n2cc(C(=O)C(=O)Nc3ccncc3)c3ccccc32)cc1F`, the figure is 17.9% (inactive). As for `Cc1ccc(NCSc2ccc(Cl)cc2)cc1`, the figure is -0.979% (active) and 43.6% (inactive); as for `CCCCn1c(-c2ccc(C(=O)O/N=C(\N)c3ccc4ccccc4c3)cc2)nc(-c2ccccc2)c1-c1ccccc1`, 79.9% (inactive).
